biological target: MACROD1; experiment: pooled miR-30 sensor sort-seq; sequence = guide strand; details: shRNA

Row | Sequence | sensor-assay potency score (higher = more potent)
1 | AAGGATTTCGCCTCCTTCCAGT | -0.552
2 | TTCGCCTCCTTCCAGTCGGTGG | -1.48
3 | TTGAGCTGCTTGTCCTTTTTAT | -0.992

biological target: MAD2L2; experiment: as above; details: shRNA

Row | Sequence | sensor-assay potency score (higher = more potent)
4 | TGGATCTTCTCCATGTTGCGAG | -0.717
5 | TGTACTTCTTGCGTTTCTGGAA | -0.3
6 | TATACTGATTCAGCTCCGGGTG | -0.735
7 | TTGTACTTCTTGCGTTTCTGGA | -0.29
8 | TTTATCCAAAATCACCACCACC | -1.44
9 | TTTAGTGGTATCAGCCGGGGGT | -0.467
10 | TTTTAGTGGTATCAGCCGGGGG | -1.07
11 | TCCACATGAGACAACAGCGAGT | -1.88
12 | TTTCTCCACATCATTCTTCTCC | -0.203
13 | TGAGACAACAGCGAGTCTGAGC | -0.635
14 | TTTTTAGTGGTATCAGCCGGGG | -0.778
15 | TTCCACGTAAAGCTGCATCTTT | -0.0388

Reference: the OligoGym collection
